# Measurements taken from PubChem BioAssay AID1332 (Southern Research Institute, 2008).
# Hit rate of the full screen: of about 1,100 compounds, about 170 (15%) were called active. How the calls were made is not given here. A selection follows.
# Assay: Confirmatory growth inhibition assay, mycobacterium tuberculosis h37rv, with cytotoxicity (AID 1332);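 on CC50: Vero cells exposed to compounds for 72 hours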;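 on IC50: bacteria incubated 7 days before adding Alamar blue readout reagent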
# Details: M. tuberculosis H37Rv growth inhibition; CC50: measured here: Vero cell cytotoxicity; IC50: measured here: IC50 H37Rv replicates
SMILES,IC50,outcome,CC50
O=S(=O)(O)c1cc(O)ccc1O,> 20 µg/mL,inactive,–
CCCCc1cc2ccccc2c(OCCN(C)C)n1,13.5 µg/mL,active,–
O=C1OC(CN2CCOCC2)CN1/N=C/c1ccc([N+](=O)[O-])o1 (stereo not given),> 20 µg/mL,inactive,–
C[C@H](NCCc1ccc(O)cc1)[C@H](O)c1ccc(O)cc1,> 20 µg/mL,inactive,–
CCn1cc(C(=O)O)c(=O)c2cc3c(cc21)OCO3,> 20 µg/mL,inactive,–
CC(=O)Oc1ccc(C(c2ccc(OC(C)=O)cc2)c2ccccn2)cc1,> 20 µg/mL,inactive,–
CO[C@H]1C=C2CCN(C)[C@H]2C2c3cc4c(cc3C(=O)O[C@@H]21)OCO4 (stereo not given in full),> 20 µg/mL,inactive,–
CC(C)(C)CC(C)(C)c1ccc(OCCOCC[N+](C)(C)Cc2ccccc2)cc1,8 µg/mL,active,–
COc1c2c(nc3ccccc13)OC(C(C)(O)CO)C2 (stereo not given),> 20 µg/mL,inactive,–
CCCc1ncc(C[n+]2ccccc2C)c(N)n1,> 20 µg/mL,inactive,–
NCC1CCC(C(=O)O)CC1 (stereo not given),> 20 µg/mL,inactive,–
Cn1c(-c2ccc3c(c2)OCO3)cc(=O)c2ccccc21,> 20 µg/mL,inactive,–
NC[C@H]1O[C@H](OC2[C@@H](N)C[C@@H](N)[C@H](O)[C@H]2O[C@@H]2O[C@H](CO)[C@@H](O)[C@H]2O)[C@H](N)[C@@H](O)[C@@H]1O (stereo not given in full),> 20 µg/mL,inactive,–
CN1CCC(=C2c3ccccc3Sc3ccccc32)CC1,18 µg/mL,active,–
CN[C@H](CC(C)C)C(=O)N[C@H]1C(=O)N[C@@H](CC(N)=O)C(=O)N[C@H]2C(=O)N[C@H]3C(=O)N[C@H](C(=O)N[C@H](C(=O)O)c4cc(O)cc(O)c4-c4cc3ccc4O)[C@H](O)c3ccc(c(Cl)c3)Oc3cc2cc(c3O[C@@H]2OC(CO)[C@@H](O)[C@H](O)[C@H]2O[C@H]2C[C@](C)(N)[C@H](O)[C@H](C)O2)Oc2ccc(cc2Cl)[C@H]1O (stereo not given in full),1.06 µg/mL,active,–
CN(C)C/C=C(\c1ccc(Br)cc1)c1cccnc1,> 20 µg/mL,inactive,–
CN(C)[C@@H]1C(=O)C(C(=O)NCN2CCCC2)=C(O)[C@@]2(O)C(=O)C3=C(O)c4c(O)cccc4[C@@](C)(O)C3CC12 (stereo not given in full),> 20 µg/mL,inactive,–
CC(C)(C)NCC(O)COc1cccc2c1CC(O)C(O)C2 (stereo not given),> 20 µg/mL,inactive,–
CCC[C@@H]1C[C@@H](C(=O)N[C@@H](C2O[C@H](SC)[C@H](O)[C@@H](O)[C@H]2O)[C@H](C)Cl)N(C)C1 (stereo not given in full),0.395 µg/mL,active,–
CC[N+](CC)(CC(=O)Nc1c(C)cccc1C)Cc1ccccc1,> 20 µg/mL,inactive,–

SMILES,IC50,outcome,CC50
O=C1C(CCS(=O)c2ccccc2)C(=O)N(c2ccccc2)N1c1ccccc1 (stereo not given),> 20 µg/mL,inactive,–
CC(=O)Nc1cc2ccccc2oc1=O,> 20 µg/mL,inactive,–
O=C1N=C(O)CN1/N=C/c1ccc(-c2ccc([N+](=O)[O-])cc2)o1,> 20 µg/mL,inactive,–
C[N+](C)(CCOc1ccccc1)Cc1ccccc1,> 20 µg/mL,inactive,–
CC(=O)N(CC(C)C(=O)O)c1c(I)cc(I)c(N)c1I (stereo not given),> 20 µg/mL,inactive,–
C[C@H](O)C(=O)Nc1c(I)c(C(=O)NC(CO)CO)c(I)c(C(=O)NC(CO)CO)c1I,> 20 µg/mL,inactive,–
NC[C@@H]1O[C@H](O[C@H]2[C@@H](O)[C@H](O[C@@H]3[C@@H](O)[C@H](N)C[C@H](N)[C@H]3O[C@H]3O[C@H](CN)[C@@H](O)[C@H](O)[C@H]3N)O[C@@H]2CO)[C@H](N)[C@@H](O)[C@@H]1O,> 20 µg/mL,inactive,–
CCn1cc(C(=O)O)c(=O)c2cnc(N3CCCC3)nc21,> 20 µg/mL,inactive,–
Cc1cccc(N(C)C(=S)Oc2ccc3ccccc3c2)c1,> 20 µg/mL,inactive,–
C[C@H](CCC(=O)O)[C@H]1CC[C@H]2[C@@H]3[C@H](O)C[C@@H]4C[C@H](O)CC[C@]4(C)[C@H]3CC[C@]12C,> 20 µg/mL,inactive,–
CC1(C)S[C@@H]2[C@H](NC(=O)[C@H](N)c3ccccc3)C(=O)N2[C@H]1C(=O)OC1OC(=O)c2ccccc21 (stereo not given in full),> 20 µg/mL,inactive,–
NCc1ccc(S(N)(=O)=O)cc1,> 20 µg/mL,inactive,–
CN(C)CCCOc1nn(Cc2ccccc2)c2ccccc12,> 20 µg/mL,inactive,–
CCC(c1ccc(O)cc1)C(CC)c1ccc(O)cc1 (stereo not given),> 20 µg/mL,inactive,–
CN1CCc2c(c3ccccc3n2Cc2ccccc2)C1,> 20 µg/mL,inactive,–
NC(=O)N/N=C/c1ccc([N+](=O)[O-])o1,11.5 µg/mL,active,> 6 µg/mL
COc1ncnc(NS(=O)(=O)c2ccc(N)cc2)c1OC,> 20 µg/mL,inactive,–
C[C@@H]1CC[C@@]2(NC1)O[C@H]1C[C@H]3[C@@H]4CC=C5C[C@@H](O)CC[C@]5(C)[C@H]4CC[C@]3(C)[C@H]1[C@@H]2C,> 20 µg/mL,inactive,–
C=C1c2c(Cl)ccc(O)c2C(O)=C2C(=O)[C@]3(O)C(O)=C(C(N)=O)C(=O)[C@@H](N(C)C)[C@@H]3[C@@H](O)C12 (stereo not given in full),3.86 µg/mL,active,> 6 µg/mL
